Results as given in the supplement of paper PMC7530171.
± gives the standard deviation.

tested on: THP-1; assay: THP-1 cell loss relative to DMSO control; higher = more host cell loss (toxicity); extreme values may be limits of the assay; conditions: 10 µM; 4 days; infection: M. tuberculosis H37Rv
Procedure: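 OICR kinase inhibitor library screened in duplicate at 10 uM against M. tuberculosis-infected THP-1 macrophages, 4 days at 37 C. THP-1 cell loss (cytotoxicity or loss of adherence) was quantified from Hoechst-stained nuclei counts by high-content imaging and normalised to the 1% DMSO control; 100 = complete loss of host cells.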

SMILES	THP-1 cell loss [%]
C[C@@H](Oc1cc(-c2cnn(C3CCNCC3)c2)cnc1N)c1c(Cl)ccc(F)c1Cl	33.8 ± 9.9
CC(C)[C@H](CO)Nc1nc(Nc2ccc(C(=O)O)c(Cl)c2)c2ncn(C(C)C)c2n1 [Purvalanol B]	1.78 ± 2.5
C[C@@H](N)[C@H]1CC[C@H](C(=O)Nc2ccncc2)CC1	15.7 ± 22
Nc1cc(C(F)(F)F)c(-c2cc(N3CCOCC3)nc(N3CCOCC3)n2)cn1	73.3 ± 38
Cc1c(NC(=O)OC[C@@H]2COCCN2)cn2ncnc(Nc3ccc4c(cnn4Cc4cccc(F)c4)c3)c12	16.7 ± 9.5
CO[C@H]1C[C@@H]2CC[C@@H](C)[C@@](O)(O2)C(=O)C(=O)N2CCCC[C@H]2C(=O)O[C@H]([C@H](C)C[C@@H]2CC[C@@H](OC(=O)C(C)(CO)CO)[C@H](OC)C2)CC(=O)[C@H](C)/C=C(\C)[C@@H](O)[C@@H](OC)C(=O)[C@H](C)C[C@H](C)/C=C/C=C/C=C/1C [Temsirolimus]	43 ± 2
COc1cc(Nc2ncc3c(n2)-c2ccc(Cl)cc2C(c2c(F)cccc2OC)=NC3)ccc1C(=O)O	8.63 ± 10
COc1cc2/c(=N/c3ccc(Br)cc3F)nc[nH]c2cc1OCC1CCN(C)CC1 [Vandetanib]	40.7 ± 6.5
COc1cc2nccc(Oc3ccc(NC(=O)Nc4cc(C)on4)c(Cl)c3)c2cc1OC	27.4 ± 5
COc1cc(Nc2ncc(F)c(Nc3ccc4c(n3)N(COP(=O)(O)O)C(=O)C(C)(C)O4)n2)cc(OC)c1OC	59.6 ± 57
CCOc1cc2ncc(C#N)c(Nc3ccc(OCc4ccccn4)c(Cl)c3)c2cc1NC(=O)/C=C/CN(C)C [Neratinib]	55.4 ± 63
